For 31 sequences, sensor-assay potency score (higher = more potent) results are on record in the OligoGym collection.
Also: reference of the scale not given here.

The target in the first test is COG2. The test is described as follows: pooled miR-30 sensor sort-seq; sequence = guide strand. As to conditions: shRNA.
ATCGACATCGAAATCTTCCTTC registered a sensor-assay potency score (higher = more potent) of 0.744.

TTGTTTGAGCTTATCCTTGTGT yielded a sensor-assay potency score (higher = more potent) of 0.0501.

For TAATCTCTTTACACTAGCCTGT, the sensor-assay potency score (higher = more potent) was -0.36.

Sequence TTGTCGTCGTCGCTCATGCCAC registered a sensor-assay potency score (higher = more potent) of -1.52.

TTGAACAGCATGAAACTGTAAC gave a sensor-assay potency score (higher = more potent) of -0.748.

The sequence TTTAATACATCTGACACGGTTT yielded a sensor-assay potency score (higher = more potent) of -0.235.

As to TTCTGTGGCAATTCTCTCCAAA, the sensor-assay potency score (higher = more potent) is -0.386.

In turn, TTAATCTCTTTACACTAGCCTG yielded a sensor-assay potency score (higher = more potent) of -1.22.

In a further test the target is COL16A1. The description is as above. To be noted: shRNA.
TGTAGTAAGCCATTCTCTCATC registered a sensor-assay potency score (higher = more potent) of -0.613.

Sequence TCTTGTCTGATGAACCTCTTGA had a sensor-assay potency score (higher = more potent) of 0.162.

In turn, TTGCGGATCTTCTTGATGGCAG returned a sensor-assay potency score (higher = more potent) of -0.676.

TTTCTTCAGCAGTAGTGTCAGC returned a sensor-assay potency score (higher = more potent) of -0.871.

In turn, ATCTCTTGTCTGATGAACCTCT returned a sensor-assay potency score (higher = more potent) of -0.329.

Turning to TTGGTAAGGATCCCAGTTCTGC, the sensor-assay potency score (higher = more potent) was -0.831.

Consider TTGAACTCCTGGTAGACCGGGT, for which the sensor-assay potency score (higher = more potent) was determined as 0.285.

The sequence AAGTGTGACATTGCTGTCCCGG gave a sensor-assay potency score (higher = more potent) of -0.502.

On to ATTTTAATGATCTCTTGTCTGA, for which the sensor-assay potency score (higher = more potent) is -0.577.

In turn, ATGCAGGACACAAAGTCGCCAT had a sensor-assay potency score (higher = more potent) of -0.876.

The sequence TTTAATGATCTCTTGTCTGATG came in with a sensor-assay potency score (higher = more potent) of -0.368.

As to TTAATGATCTCTTGTCTGATGA, the sensor-assay potency score (higher = more potent) was -0.576.

In turn, TCGAACACAGTCATTGCCCCGT registered a sensor-assay potency score (higher = more potent) of -0.664.

On to TTGTCTGATGAACCTCTTGATT, for which the sensor-assay potency score (higher = more potent) was -1.11.

As for TTGAAGGCCAGGCAATCCGGGG, the sensor-assay potency score (higher = more potent) is -1.21.

As for TTTTAATGATCTCTTGTCTGAT, the sensor-assay potency score (higher = more potent) was -0.328.

Consider TGGTTTGCCACAGTCACCCTTA, for which the sensor-assay potency score (higher = more potent) was -0.19.

TTGAAACAGATACCACGTCTTC displayed a sensor-assay potency score (higher = more potent) of -0.641.

In the case of TAGACCTTGCCTTCAGACTGTG, the sensor-assay potency score (higher = more potent) is 0.244.

TTCTCTGCCAATCTGACCAGGG came in with a sensor-assay potency score (higher = more potent) of -0.174.

TGAACCTCTTGATTTCATCATA yielded a sensor-assay potency score (higher = more potent) of -1.14.

In the case of TTCCAATTTGAGTCCTTCCTGC, the sensor-assay potency score (higher = more potent) was found to be 0.311.

Sequence TTGACTTCCAGGGATATCTGTG yielded a sensor-assay potency score (higher = more potent) of -0.154.
